Columns and labels:
Assay in all cases: pooled miR-30 sensor sort-seq; sequence = guide strand
Conditions in all cases: shRNA
SNAP23 = biological target: SNAP23
SNX29 = biological target: SNX29
SPINK5 = biological target: SPINK5
SPINK6 = biological target: SPINK6
Note: reference of the scale not given here.

Sequence: TTGGTGTCAGCCTTGTCTGTGA
- sensor-assay potency score (higher = more potent) (SNAP23): 0.24

Sequence: TACTTGTTTTGTAACTTGTGGT
- sensor-assay potency score (higher = more potent) (SNX29): 0.289

Sequence: TTGAGAAGCTCTAACATGGGAT
- sensor-assay potency score (higher = more potent) (SPINK5): -0.174

Sequence: TTTCTTTTGCTTCTTGCTGGAA
- sensor-assay potency score (higher = more potent) (SPINK5): -0.544

Sequence: TTATTGATGTGCATCTTGCCAT
- sensor-assay potency score (higher = more potent) (SPINK5): -0.0441

Sequence: ACAGTCAACCTGTCCTCCCTGA
- sensor-assay potency score (higher = more potent) (SPINK6): -0.55

— the OligoGym collection
